This note sets out measurements from PMC5540273 (PLoS ONE, 2017).

Each structure is given as a SMILES string.

Holding throughout (details): concentration: 1 μM, replicates: in singlicate; n = 1
In test [1] the test system is T1, ERK4.
T1 construct: gene MAPK4

For test [2], the system named is T2, ERK5.
T2 construct: gene MAPK7

Test [3] concerns T3, ERK8.
T3 construct: gene MAPK15

Test [4] concerns ERN1.
Test [5] has as its system FER.
Test [6] concerns FES.
Test [7] deals with FGFR1.
Test [8] concerns FGFR2.
Test [9] concerns FGFR3.
The test system of test [10] is FGFR4.
Test [11] deals with FGR.
Test [12] deals with FLT1.
Test [13] relates to FLT3-autoinhibited.
Test [14] concerns FLT3.
Test [15] relates to FLT4.
In test [16] the test system is FRK.
Test [17] concerns FYN.
The test system of test [18] is GAK.
The test system of test [19] is T4, GCN2(Kin.Dom.2,S808G).
T4 construct: gene EIF2AK4

Test [20] has as its system T5, FAK.
T5 construct: gene PTK2
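Also: KINOMEscan kinase panel screen.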

For the molecule `CN1c2ccc(-c3ccc(C(=O)NCCO)cc3)cc2-c2[nH]ncc2S1(=O)=O`, the “%Inh” value is on record as 0% in test [1]; 0% in test [2]; 12% in test [3]; 1% in [4]; 11% in test [5]; 17% in test [6]. Moreover, the “%Inh” value was determined as 30% in [7]; 0% in [8]; 0% in test [9]; 8% in [10]; 34% in [11]; 11% in [12]. In addition, the “%Inh” value in [13] is recorded as 20%; in test [14], 37%; in [15] it was 7%; in test [16], 1%; in [17] it was 15%; in [18], 21%. Also, the “%Inh” value in test [19] is recorded as 34%.
For the molecule `Cn1cc(-c2ccc3c(c2)CCN3C(=O)Cc2cccc(C(F)(F)F)c2)c2c(N)ncnc21` [GSK2606414], the “%Inh” value in [1] came out at 7%; in test [2] it was 0%; in test [3], 23%; in test [4] it was 21%; in test [20], 0%; in test [5], 0%. In addition, the “%Inh” value came to 0% in test [6]; 20% in test [7]; 0% in test [8]; 0% in [9]; 0% in test [10]; 0% in test [11]. Also, the “%Inh” value in test [12] was determined as 31%; in test [13] it was 3%; in [14], 28%; in test [15], 22%; in test [16], 0%; in [17], 13%. For the same molecule, the “%Inh” value in [18] came out at 3%; in test [19], 5%.
Consider `FC(F)(F)c1ccc(-c2cc(-c3c[nH]nc3-c3ccccn3)ccn2)cc1` [GW599550], for which the “%Inh” value in test [1] is reported as 0%; in test [2] it was 0%; in [3], 0%; in test [4], 0%; in test [20], 0%; in test [5] it was 32%. In addition, the “%Inh” value is 0% in test [6]; 5% in [7]; 0% in test [8]; 4% in test [9]; 0% in [10]; 14% in [11]. For the same molecule, the “%Inh” value in test [12] was determined as 20%; in test [13], 0%; in test [14], 0%; in test [15], 17%; in [16], 0%; in test [17], 38%. Moreover, the “%Inh” value is on record as 46% in test [18] and 0% in test [19].
Regarding `O=C(Nc1ccccc1F)NC1CCN(c2ccnc(Nc3ccc(F)cc3)n2)C1` (centres unmarked) [GSK1379722], the “%Inh” value in test [1] is 12%; in [2], 0%; in test [3], 31%; in [4] it was 0%; in test [20], 0%; in [5], 26%. Further, the “%Inh” value in [6] worked out at 0%; in [7], 0%; in test [8], 19%; in [9], 15%; in test [10] it was 7%; in test [11] it was 9%. Moreover, the “%Inh” value is 26% in test [12]; 0% in test [13]; 1% in test [14]; 14% in test [15]; 9% in [16]; 0% in test [17]. Besides, the “%Inh” value in test [18] is listed as 0%; in [19], 4%.
Consider `CC(C)(C)OC(=O)NC1CCCN(c2cc(-c3ccc4c(N)n[nH]c4c3)nc(N)n2)C1` (centres unmarked) [GSK2286096], for which the “%Inh” value in test [1] is listed as 23%; in test [2], 29%; in test [3], 0%; in test [4], 7%; in test [20] it was 0%; in [5], 0%. Moreover, the “%Inh” value in [6] is on record as 0%; in test [7], 0%; in test [8], 4%; in [9], 22%; in [10], 14%; in test [11], 4%. Also, the “%Inh” value in test [12] turned out to be 9%; in test [13], 0%; in test [14], 0%; in test [15], 0%; in test [16] it was 2%; in test [17] it was 26%. Besides, the “%Inh” value turned out to be 42% in [18] and 0% in [19].
Consider `Cc1ccc(NC(=O)c2cccc(C#N)c2)cc1-c1ccc(C(=O)Nc2ccncc2)cc1` [GSK1398463], for which the “%Inh” value came to 25% in test [1]; 96.8% in test [2]; 38% in test [3]; 15% in test [4]; 0% in [20]; 3% in test [5]. In addition, the “%Inh” value in [6] is 17%; in test [7], 10%; in [8] it was 17%; in test [9], 33%; in [10] it was 25%; in [11], 47%. For the same molecule, the “%Inh” value worked out at 33% in [12]; 21% in [13]; 0% in test [14]; 12% in test [15]; 92.9% in test [16]; 22% in [17]. Moreover, the “%Inh” value worked out at 14% in test [18] and 0% in test [19].
As to `Clc1cc(Nc2ncnc3cc[nH]c23)ccc1OCc1ccccn1`, the “%Inh” value is reported as 27% in test [1]; 13% in test [2]; 6% in test [3]; 47% in test [4]; 8% in [20]; 1% in test [5]. Further, the “%Inh” value is recorded as 22% in test [6]; 5% in test [7]; 8% in test [8]; 17% in test [9]; 4% in [10]; 24% in test [11]. Also, the “%Inh” value was 0% in test [12]; 5% in test [13]; 7% in [14]; 0% in [15]; 15% in test [16]; 0% in test [17]. Besides, the entries for the “%Inh” value in test [18] and in test [19] were 3% and 0%, respectively.
Regarding `O=C(Nc1n[nH]c2nc(-c3ccco3)c(Br)cc12)c1ccc(CN2CCCC2)cc1.O=C(O)[C@H](O)[C@@H](O)C(=O)O` [SB-742352], the “%Inh” value in test [1] is 0%; in test [2], 0%; in [3], 0%; in test [4], 0%; in test [20], 0%; in test [5] it was 4%. For the same molecule, the “%Inh” value came to 0% in test [6]; 0% in test [7]; 0% in [8]; 1% in test [9]; 0% in test [10]; 3% in test [11]. Besides, the “%Inh” value in [12] is 34%; in test [13], 51%; in [14], 95%; in test [15], 1%; in [16], 0%; in [17], 0%. The “%Inh” value in test [18] and in [19] was 0% each time.
Regarding `Nc1nc(-c2ccccn2)c(-c2ccnc3ccccc23)s1` [GW548057], the “%Inh” value in test [1] was 31%; in test [2] it was 4%; in [3] it was 0%; in test [4], 14%; in [20] it was 0%; in [5] it was 8%. The “%Inh” value in test [6] is recorded as 0%; in test [7], 0%; in [8] it was 0%; in [9] it was 16%; in test [10], 0%; in test [11], 9%. Also, the “%Inh” value in test [12] is on record as 34%; in [13], 0%; in [14], 0%; in [15], 0%; in test [16], 0%; in test [17], 11%. Moreover, the entries for the “%Inh” value in [18] and in test [19] were 47% and 0%, respectively.
